Bioassay records (PubChem)
ADAM17 inh – inhibits human ADAM17. recombinant ADAM17, EDANS/DABCYL FRET peptide cleavage. inhibition, % at 6.95 µM. 370,000 compounds, 0.83% hits;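 active means inhibition above the mean of compounds lying between control limits plus 3 SD, set per campaign, cut at about 8.5% in these data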
Target sequence (P78536 215-824 limits assumed): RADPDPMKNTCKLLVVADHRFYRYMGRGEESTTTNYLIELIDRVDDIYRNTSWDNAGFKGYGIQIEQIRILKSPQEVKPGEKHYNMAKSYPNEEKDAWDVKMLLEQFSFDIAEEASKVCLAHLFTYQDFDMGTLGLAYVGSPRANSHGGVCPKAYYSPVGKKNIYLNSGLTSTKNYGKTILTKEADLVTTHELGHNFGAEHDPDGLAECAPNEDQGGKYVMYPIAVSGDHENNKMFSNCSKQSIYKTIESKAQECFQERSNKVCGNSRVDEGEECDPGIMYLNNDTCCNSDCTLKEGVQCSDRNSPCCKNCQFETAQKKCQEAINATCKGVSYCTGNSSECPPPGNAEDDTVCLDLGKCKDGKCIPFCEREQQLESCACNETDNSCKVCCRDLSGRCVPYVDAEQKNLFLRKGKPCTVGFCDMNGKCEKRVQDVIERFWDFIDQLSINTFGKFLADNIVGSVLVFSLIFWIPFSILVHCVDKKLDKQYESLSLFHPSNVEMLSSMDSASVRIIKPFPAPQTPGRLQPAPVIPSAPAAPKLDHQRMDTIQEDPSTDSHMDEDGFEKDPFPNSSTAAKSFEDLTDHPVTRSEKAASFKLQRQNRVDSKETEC
AHR activator – activates the human aryl hydrocarbon receptor; AHR-responsive luciferase reporter cells, luminescence; activation, % at 5 µM; 320,000 compounds, 2.5% hits; P35869; in the data active means activation above about 47%
rCAG RNA binder – binds r(CAG) RNA repeats. r(CAG) RNA repeat, TO-PRO-1 dye displacement fluorescence. AID 651821. inhibition, % at 3 µM. 370,000 compounds, 1.3% hits;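 active means inhibition above the plate cutoff, the mean of all test compounds on that plate plus 3 SD, cut at about 35% in these data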;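 further: higher means more dye released from RNA so lower well fluorescence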
NR3A LBD binder – modulates the human NR3A ligand-binding domain | 340,000 compounds, 2.5% hits | Tm shift relative to glycine control, % at 25 µM | AID 1259313 | NR3A LBD differential scanning fluorimetry, Tm shift; 0% = protein alone, 100% = glycine-bound protein;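 active means melting temperature shift of at least 10% of the positive control shift, at one fixed dose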
KLK7 zymogen act – activators of human kallikrein-7 zymogen; purified proKLK7, EDANS-DABCYL substrate fluorescence; 100% is mature enzyme control, 0% vehicle; 370,000 compounds, 0.9% hits; activation, % at 7 µM; AID 652039; P49862;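 active means activation above the mean of all tested compounds plus 3 SD, computed per campaign excluding outliers beyond control limits, cut at about 13% in these data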
ADAM10 inh – inhibitors of human ADAM10; O14672; recombinant ADAM10, EDANS/DABCYL FRET peptide cleavage, 3 h; inhibition, % at 7 µM; 370,000 compounds, 0.62% hits; AID 720582;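 active means inhibition above a per-campaign cutoff equal to the mean of compounds falling between control-based bounds plus 3 SD, cut at about 20% in these data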
ADAM10 confirm – confirmation of inhibitors of human ADAM10 | inhibition, % at 6.95 µM | ADAM10 QFRET peptide cleavage, EDANS fluorescence | 2,100 compounds, 1% hits | AID 743208 | shares compounds with ADAM10 inh;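 active means inhibition above about 20% chosen separately for each screening run, limit read from the data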
ADAM17 ctr – counter-screen for ADAM10 exosite inhibitors: inhibitors of human ADAM17 | shares compounds with ADAM10 inh | ADAM17 QFRET peptide cleavage, EDANS fluorescence | inhibition, % at 6.95 µM | 2,100 compounds, 0.5% hits | AID 743214;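 active means mean triplicate inhibition above the solvent-only control wells' mean plus 3 SD, cut at about 12% in these data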
Numbers stand for hits; - = inactive; . = no result given. The list is not random: actives were taken first. Their share in the collection is about 7%.

SMILES	ADAM17 inh	AHR activator	rCAG RNA binder	NR3A LBD binder	KLK7 zymogen act	ADAM10 inh	ADAM10 confirm	ADAM17 ctr
Brc1cc2ccccc2[n+](Cc2ccccc2)c1	-	-	-	-	-	-	.	.
COc1ccc(CN(C)CC(=O)NC(=O)NC2CCCCC2)cc1	-	-	-	-	-	20.9	-	-
COCCn1c(SCC(=O)N2CCCC2)nc2c(c1=O)SCC2	-	.	-	.	-	21.0	-	-
O=C1[C@H]2[C@@H](c3ccc(F)cc3)N3C(=O)N(c4ccccc4)C(=O)[C@@]3(Cc3ccccc3)[C@H]2C(=O)N1C1CCCCC1	-	-	-	-	-	24.0	-	-
Cc1onc(-c2ccccc2Cl)c1C(=O)Nc1nnc(Cc2ccc(Cl)cc2)s1	-	-	-	-	-	23	-	-
O=C(O)c1ccccc1/C=N/NC(=S)NC1CCCCC1	-	-	-	-	-	23	-	-
CCOc1nc(N2CCOCC2)nc(C)c1[N+](=O)[O-]	-	-	-	-	-	19.8	-	-
N#Cc1c(-c2ccccc2F)cc(-c2cccnc2)nc1N	-	-	-	-	-	-	.	.
CCCCN(C)c1c(C)nc2ccc(C(=O)Nc3cc(-c4ccccc4)ccc3OC)cn12	-	.	-	.	-	-	.	.
CCOC(=O)c1c(C)[nH]c(C)c1S(=O)(=O)NCCN1CCN(c2cc(Cl)ccc2C)CC1	12.0	-	-	-	-	24.2	-	-
CCC(=O)NCCNc1nc2cc(C)c(C)cc2cc1C#N	-	-	-	-	-	-	.	.
CN(C(=O)[C@@H](C1CC1)[C@@H](O)c1ccc2ccccc2c1)c1ccccc1	-	.	-	.	-	87	-	-
O=c1[nH]c(C2CCN(S(=O)(=O)/C=C/c3ccccc3)CC2)nc2c1nnn2Cc1ccc(F)cc1	-	-	-	-	-	28.8	-	-
Cc1ccc(S(=O)(=O)n2ccc(-c3c(-c4ccc(F)cc4)noc3C)n2)cc1	-	.	-	.	-	-	.	.
O=C(c1ccc(C#Cc2ccccc2)o1)N1CCN(c2ccccn2)CC1	-	-	-	-	-	21.9	-	-
Cc1cc(N2CCCC2)ccc1/C=C1\NC(=S)N(C)C1=O	-	51	-	-	-	25	-	-
COc1cc(NS(C)(=O)=O)c(OC)cc1NC(=O)c1ccccc1	-	-	-	-	-	-	.	.
C[C@@H]1CNCCN1c1ccc(N2CCS(=O)(=O)CC2)c(C#N)c1	-	.	-	.	-	-	.	.
c1ccc2c(c1)CSc1ccccc1N2	-	-	-	-	-	21	-	-
CC(C)(C)OC(=O)N1CCC2CCN(CCc3ccccc3)CC21 (centres undefined)	-	.	-	.	-	-	.	.
CCCCN=C(N)NC(=O)c1ccccc1	-	.	-	.	-	-	.	.
CC(=O)Nc1ccc(Nc2nc(-c3sc(NC(C)=O)nc3C)cs2)cc1	-	-	-	-	-	-	.	.
COc1ccccc1-c1cc(N)n(S(=O)(=O)c2cccc3nsnc23)n1	-	-	-	-	-	23	-	-
COc1ccc(-c2n[nH]c(C(F)(F)F)c2-c2cc3ccccc3o2)c(O)c1	-	-	-	15	-	22	21	-
COCCCNC1=C(Cl)C(=O)c2ccccc2C1=O	-	-	-	-	-	-	.	.
SMILES	ADAM17 inh	AHR activator	rCAG RNA binder	NR3A LBD binder	KLK7 zymogen act	ADAM10 inh	ADAM10 confirm	ADAM17 ctr
O=C(OCc1ccccc1Cl)c1cc([N+](=O)[O-])ccc1N1CCOCC1	-	-	-	-	-	19.9	-	-
Clc1ccccc1CSc1nnc(-c2ccccn2)n1Cc1ccco1	-	-	-	-	-	21	-	-
COc1cc(/C=N/NC(=O)Cc2csc(C)n2)ccc1OCC(C)C	-	-	-	-	-	-	.	.
CCN(c1ccccc1)S(=O)(=O)c1ccc(N2CCN(c3ccc(O)cc3)CC2)nc1	-	-	-	-	-	25	-	-
Nc1nc(N)c(-c2cccc(C(F)(F)F)c2)c(Cc2cccc(C(F)(F)F)c2)n1	15	.	-	-	-	37	-	-
COc1ccc(/C=C2\CC3(OC(=O)c4cccc(F)c4)CCCN2C3)cc1 (centres undefined)	-	.	-	.	-	-	.	.
COc1ccc2c(=O)c3ccccc3oc2c1	-	-	-	-	-	-	.	.
CC(=O)N[C@@H](Cc1c[nH]c2ccccc12)C(=O)OCc1cc(C(F)(F)F)cc(C(F)(F)F)c1	-	-	-	-	-	24	-	-
CCOc1cccc(NC(=O)C2CC(=O)N(C)C(=Nc3cccc(F)c3)S2)c1 (centres undefined)	-	-	-	.	-	21	-	-
COc1ccc(CNC(=O)c2cccc(S(=O)(=O)N3CCN(c4ccc(F)cc4)CC3)c2)cc1	-	.	-	-	-	22	-	-
O=c1[nH]c(C2CCN(S(=O)(=O)c3ccc(F)cc3)CC2)nc2c1nnn2Cc1ccc2c(c1)OCCO2	-	-	-	-	-	23.0	-	-
COC1C(O)CCC2(CO2)C1C1(C)OC1CC=C(C)C (centres undefined)	-	.	-	.	-	-	.	.
O=C(/C=C\Nc1ccc(Br)cc1)c1cccnc1	-	-	-	-	-	-	.	.
COC(=O)c1cc(NC(=O)CN(c2ccc(OC)cc2)S(=O)(=O)c2ccc(F)cc2)ccc1Cl	-	.	-	-	-	22.0	-	-
CCCN(C(=O)C1CC(=O)N(c2ccccc2C(C)CC)C1)C1CCS(=O)(=O)C1 (centres undefined)	-	-	-	-	-	-	.	.
Nn1c(SCC(=O)Nc2cccc3ccccc23)nnc1-c1n[nH]c2c1CCC2	-	.	-	.	-	-	.	.
COc1cccc(S(=O)(=O)Nc2ccc3c(c2)C(=O)N(C)C[C@H](OC)[C@H](C)CN[C@@H](C)CO3)c1	-	.	-	.	-	-	.	.
CC(C)CC1NC(=O)N(CC(=O)Nc2ccccc2-c2ccccc2)C1=O (centres undefined)	-	-	-	-	-	-	.	.
O=C(Cc1cccs1)NC1CCCCN(Cc2ccc(Cl)cc2)C1=O (centres undefined)	-	.	-	.	-	-	.	.
COP1(=O)CCOCC[C@H](CC(C)C)NC(=O)[C@H](CC(C)C)N1 (some centres undefined)	-	.	.	.	.	-	.	.
ON=Cc1ccnc2ccccc12	-	.	-	.	-	-	.	.
O=C(C1CCN(S(=O)(=O)c2cnc[nH]2)CC1)N1CCN(c2ccc([N+](=O)[O-])cc2)CC1	-	-	-	-	-	45	-	-
